Hits are enriched below; roughly 9.4% of the tested compounds scored in any of these assays.
SMN2 splice up: increases expression of the SMN2 splice variant; actives 2.8% (n = 210,000); Potency, µM (series often up to 46.1 µM), for the others: top-dose activity change, positive = activation, usual class: activators; HEK293 SMN2-luciferase splicing reporter, luminescence, 30-36 h; also: % of control where 0% means no effect; nearly all actives have a fitted effect of over 55% in size
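HEK293 cells carry an SMN2 […]–luciferase reporter in which exon 7 inclusion puts luciferase in frame. Cells were plated 10-12 h before compound addition, then incubated 30-36 h at 37C. ONE-Glo luminescence was read; sodium butyrate at 4.5 mM final served as control.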
ELG1 DNA repair: blocks ELG1-dependent DNA repair in HEK293T cells; AID 504467; actives 2.3% (n = 330,000); HEK293T ELG1-luciferase reporter, luminescence, 16 h; DNA damage induced by 5-fluorouridine; Potency, µM (titrated, usually from 46.1 µM), without a hit: at the highest dose activity change, negative = inhibition, usual class: inhibitors; also: % is scaled to controls: 0 for no effect and ±100 for the full control effect; nearly all actives have a fitted effect of over 55% in size
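In this reporter screen, reduction of luminescence relative to DMSO vehicle indicated activity. Compounds and 5-fluorouridine were added together to 2,000 cells per well, incubated for 16 hr at 37 °C, then developed with ONE-Glo.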
FLuc modulator: inhibits or activates purified firefly luciferase, miR-21 counter-screen. Potency, µM (titrated, usually from 57.5 µM), for inactives: at the top dose activity change, negative = inhibition, most hits filed as inhibitors. P08659. actives 6.9% (n = 360,000). purified FLuc, Km substrates, luminescence inhibition;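 also: plate controls were vehicle for no effect and reference inhibitor for full effect; nearly all actives have a fitted effect of over 55% in size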
Target sequence (P08659 whole entry, looked up): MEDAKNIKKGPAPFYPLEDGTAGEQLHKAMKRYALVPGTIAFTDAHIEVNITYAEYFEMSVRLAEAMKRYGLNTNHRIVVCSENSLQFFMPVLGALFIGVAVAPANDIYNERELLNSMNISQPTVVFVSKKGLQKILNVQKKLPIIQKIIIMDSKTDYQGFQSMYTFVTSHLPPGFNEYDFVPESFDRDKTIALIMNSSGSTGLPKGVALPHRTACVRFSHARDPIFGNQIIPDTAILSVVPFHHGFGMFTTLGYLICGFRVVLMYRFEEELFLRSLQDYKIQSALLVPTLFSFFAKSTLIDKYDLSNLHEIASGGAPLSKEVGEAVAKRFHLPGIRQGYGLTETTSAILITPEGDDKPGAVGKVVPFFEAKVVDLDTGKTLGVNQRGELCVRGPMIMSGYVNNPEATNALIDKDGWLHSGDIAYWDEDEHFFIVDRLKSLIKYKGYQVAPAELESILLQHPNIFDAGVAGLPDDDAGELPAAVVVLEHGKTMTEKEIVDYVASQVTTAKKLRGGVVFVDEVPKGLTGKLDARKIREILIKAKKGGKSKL
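Biochemical qHTS of compounds, final roughly 60 µM downward over six points, against 10 nM purified firefly luciferase using Km concentrations of substrates (10 uM D-luciferin, 10 uM ATP) in Tris acetate pH 7.5 buffer; luminescence output.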
ELG1 genotox: genotoxicity induction in ELG1-luciferase HEK293T cells; HEK293T ELG1-luciferase reporter, luminescence, 16 h; AID 504466; Potency, µM (top dose mostly 46 µM), inactives show top-dose activity change, positive = activation, usual class: activators; actives 1.3% (n = 330,000); also: % of control where 0% means no effect; nearly all actives have a fitted effect of over 60% in size
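ELG1-luciferase HEK293T cells, 2,000/well; compound pinned in; 16 hr, 37 °C, 5% CO2; ONE-Glo, 30 min RT; luminescence on CCD imager.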
Rab9 prom act: Rab9 promoter activation; Huh7 Rab9 promoter-luciferase reporter, luminescence, 24 h; Potency, µM (series often up to 9.22 µM), without a hit: top-dose activation, negative = inhibition, most hits filed as activators; actives 2.8% (n = 320,000); AID 485297; also: % of control where 0% means no effect; nearly all actives have a fitted effect of over 60% in size
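Using Huh7 cells stably transfected with Rab9 promoter–luciferase, compounds were incubated 24 h at 37 °C, 5% CO2; luciferase luminescence was read 10 min after reagent addition.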
NPC1 prom act: NPC1 promoter activation | Potency, µM (highest dose often 9.22 µM), inactives show at the top dose activation, hits mostly activators | Huh7 NPC1 promoter luciferase reporter, 24 h | actives 2.4% (n = 320,000); also: % of control where 0% means no effect; nearly all actives have a fitted effect of over 60% in size
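Cells: Huh7 expressing luciferase under the NPC1 promoter, 1500/well. Seeded 2 h, compound added, incubated 24 h at 37 °C. Luciferase reagent, 10 min ambient, then luminescence.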
Starred values were filed as active, the others as inactive; ? = inconclusive; · = no result given; [ ] = dose if it differs, or a comment. Calls follow the shape of the dose curve; as a rule, active = well fitted curve in the direction sought with a large enough effect; inconclusive = small, poorly fitted or top-dose-only effect, or another doubt; inactive = no such curve, though single readings can be large; an effect the other way counts as inactive or inconclusive. Potency is read from the fitted curve at half-maximal effect.

SMILES	SMN2 splice up	ELG1 DNA repair	FLuc modulator	ELG1 genotox	Rab9 prom act	NPC1 prom act
COCCCNC(=O)C1CCN(c2ncnc3c2nc2n3CCCCC2)CC1	·	·	-6%	·	·	·
CCOC(=O)c1[nH]c(C)c(CCC(=O)Nc2ccccc2C(=O)OC)c1C	·	·	0%	·	·	·
Cn1c(SCc2ccc(C(=O)Nc3nccs3)cc2)nnc1-c1ccccc1	-1%	?	15µM*	-2%	10%	18%
CC(C)c1ccc(NC(=O)CSC2=Nc3ccccc3C3=NC(CCC(=O)NCc4cccs4)C(=O)N23)cc1 (centres undefined)	·	·	-9%	·	·	·
CCOc1ccccc1C(=O)Nc1cccc2ccccc12	·	-24%	-5%	-5%	0%	1%
CC(=O)Oc1ccc(Cl)cc1/C=C/c1cc(OC(C)=O)c2ccccc2n1	-21%	?	-18%	0%	6%	24%
Cc1noc(Cn2c(=O)c3cc4c(cc3n(CC(=O)Nc3cccc(Cl)c3)c2=O)OCO4)n1	·	·	-10%	·	·	·
COc1ccc(/C=N/Nc2nc3ccccc3c(=O)n2-c2ccccc2)cc1OC	-9%[1.84 µM]	?	1.9µM*	10%	?	18%
CN(c1ccc(C(=O)Nc2ccc(F)cc2F)cc1)S(=O)(=O)c1ccccc1	·	15µM*	1%	-10%	-1%	-2%
COc1ccc(S(=O)(=O)N2CCOC2CNC(=O)C(=O)NCCc2c[nH]c3ccccc23)cc1C (centres undefined)	-58%	26µM*	4%	-8%	1%	-5%
Cc1cc(-c2nc3ncccc3o2)ccc1NC(=O)COc1cc(C)c(Cl)c(C)c1	0%	·	0%	·	·	·
O=C1c2ccccc2-n2c1nc1ccccc1c2=O	-6%	?	?	-5%	?	?
O=C(N/N=C/c1cccnc1)c1ccc2ccccc2c1O	·	?	5.4µM*	?	27%	13%
CCN(CC)C(=O)CSc1nc(N)c2c3c(sc2n1)CC(C)CC3 (centres undefined)	10%	?	1.9µM*	16%	19%	17%
CC(=O)c1ccc(OC(=O)/C=C/c2ccccc2)cc1	·	5%	2.7µM*	2%	-2%	-3%
CCCNc1ncnc2nc[nH]c12	-19%	5%	-1%	-10%	-7%	-8%
C/C(=N\NC(=O)c1ccccc1OCc1ccc(F)cc1)c1ccccn1	·	?	21µM*	5%	-19%	-4%
O=C(Nc1ccc2nc(SCC(=O)N3CCOCC3)sc2c1)c1ccc(Br)cc1	·	·	11µM*	·	·	·
Cc1ccc(C)c(N2CCN(Cc3nnc(-c4ccc5c(c4)OCO5)o3)CC2)c1	-16%	·	-5%	·	·	·
O=C1NC(=O)/C(=C\c2ccc(OCc3ccccc3)cc2)S1	·	?	19µM*	11%	16%	4%
CCCc1nnc(NC(=O)c2cc(=O)c3cc(C)c(C)cc3o2)s1	-3%	·	12µM*	·	·	·
O=S(=O)(c1cccs1)N1CCN(CC(O)COc2cccc(Br)c2)CC1 (centres undefined)	-17%	21µM*	-2%	-7%	3%	-4%
COc1cccc(-c2nc(SCC(=O)NC3CCCC3)c(-c3ccc(F)cc3)[nH]2)c1	-23%	·	-3%	·	·	·
Cc1ccc(SCc2nc(-c3ccc(C(=O)NCc4ccc(Cl)cc4)cc3)oc2C)cc1	·	·	4%	·	·	·
O=C(COCc1cc(-c2ccc3c(c2)OCO3)on1)NCc1ccc(F)cc1	·	·	1%	·	·	·
CC(=O)Nc1cccc(/C(C)=N/NC(=O)c2ccc(Cl)cc2Cl)c1	-26%	?	19µM*	-1%	-6%	3%
COc1ccc(-c2csc(NC(=O)c3c(C)noc3C)n2)cc1	·	?	?	-1%	0%	3%
COc1ccc(NC(=O)CCc2nnc3n(Cc4ccccc4Cl)c(=O)c4ccccc4n23)cc1	-5%	·	5%	·	·	·
O=C1NC(=S)S/C1=C/c1ccc(N2CCOCC2)o1	-26%	?	9.5µM*	15%	11%	11%

Assay outcomes (PubChem)
